# Assay results taken from PubChem BioAssay (NCI).
# The panel holds about 79,000 compounds, 15% with a hit somewhere; the sample as a whole holds those more often. Values without a mark were called inactive. Calls of active or inactive are those of the source. Cut-off read from the data, not from the text of the source: active = growth inhibition above about 70%; inactive = the rest.
# Columns and labels:
# [1] = NCI Yeast Anticancer Drug Screen. Data for the rad52 strain (AID 147);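 note: 0% = growth of vehicle-treated control cultures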; conditions: S. cerevisiae rad52 mutant growth inhibition, stronger effect = higher value
# Procedure, shortened: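 Measured: yeast growth inhibition. System: strain with a defined DNA damage repair alteration. Reference: vehicle-treated control cultures.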
# [2] = NCI Yeast Anticancer Drug Screen. Data for the wt1 strain (AID 149);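 note: 0% = growth of vehicle-treated wt1 cultures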; conditions: S. cerevisiae wt1 strain (SPY 50644) growth inhibition, stronger effect = higher value
# Procedure, shortened: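 The wt1 strain was treated with compounds, and growth was compared with vehicle-treated cultures to give inhibition.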
# [3] = NCI Yeast Anticancer Drug Screen. Data for the rad50EPP+ strain (AID 151);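 note: 0% = growth of vehicle-treated control cultures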; conditions: S. cerevisiae rad50 mutant strain, stronger effect = higher value
# Procedure, shortened: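 One strain with a rad50 alteration (rad50EPP+) was compound-treated, its growth then compared to that of vehicle controls.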
# [4] = NCI Yeast Anticancer Drug Screen. Data for the mgt1 strain (AID 153); conditions: S. cerevisiae mgt1 mutant growth inhibition, stronger effect = higher value
# Procedure, shortened: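 After exposure of the mgt1 yeast mutant to compound, growth was measured and reported as inhibition compared with vehicle controls.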
# [5] = NCI Yeast Anticancer Drug Screen. Data for the rad50 strain (AID 155);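 note: 0% = growth of vehicle-only cultures of the same strain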; conditions: S. cerevisiae rad50 strain growth inhibition, stronger effect = higher value
# Procedure, shortened: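 Cells are treated with compound, grown, and their growth is then scored against vehicle-only cultures of the same repair-deficient yeast strain.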
# [6] = NCI Yeast Anticancer Drug Screen. Data for the mec2-1 strain (AID 157); conditions: S. cerevisiae mec2-1 strain, stronger effect = higher value
# Procedure, shortened: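 Test agents were screened against the mec2-1 yeast strain, with defined DNA repair or cell cycle alteration. Growth was scored as inhibition against vehicle-only controls.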
# [7] = NCI Yeast Anticancer Drug Screen. Data for the rad14 strain (AID 159);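 note: 0% = growth of vehicle-treated control cultures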; conditions: S. cerevisiae rad14 strain growth inhibition, stronger effect = higher value
# Procedure, shortened: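 Readout: yeast growth inhibition, referenced to vehicle-only cultures. Strain bears a defined alteration in DNA damage repair.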
# [8] = NCI Yeast Anticancer Drug Screen. Data for the CLN2oe strain (AID 163);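 note: 0% = growth of vehicle-only control cultures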; conditions: S. cerevisiae CLN2oe strain, stronger effect = higher value
# Procedure, shortened: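 Here, growth inhibition in a cell-cycle-altered yeast strain after compound exposure was quantified against vehicle control growth.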
# [9] = NCI Yeast Anticancer Drug Screen. Data for the cln2 rad14 strain (AID 165);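 note: 0% = growth equal to vehicle treated cultures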; conditions: S. cerevisiae cln2 rad14 strain, stronger effect = higher value
# Procedure, shortened: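 Growth of compound-exposed yeast (cln2 rad14 genotype) measured and expressed as inhibition relative to vehicle.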
# [10] = NCI Yeast Anticancer Drug Screen. Data for the bub3 strain (AID 167); conditions: S. cerevisiae bub3 mutant strain, stronger effect = higher value
# Procedure, shortened: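 Part of a panel of yeast mutants defective in DNA damage repair or cell cycle regulation. Each strain is grown with compound, and inhibition is calculated relative to solvent-treated cultures.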
# [11] = NCI Yeast Anticancer Drug Screen. Data for the wt2 strain (AID 169);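 note: 0% = growth of vehicle-treated yeast cultures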; conditions: S. cerevisiae wt2 strain growth inhibition, stronger effect = higher value
# Procedure, shortened: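 Genetically defined yeast strains from a DNA-repair/cell-cycle panel were used. Compound-exposed yeast growth was measured, and the inhibition was calculated relative to vehicle treatment.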
# [12] = NCI Yeast Anticancer Drug Screen. Data for the mlh1 strain (AID 171);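 note: 0% = growth of vehicle-treated control cultures of the same strain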; conditions: S. cerevisiae mlh1 strain growth inhibition, stronger effect = higher value
# Procedure, shortened: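 Here the genetically defined yeast mutant is grown with each compound, and the extent to which its growth falls below that of vehicle-exposed cells is reported.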
# [13] = NCI Yeast Anticancer Drug Screen. Data for the mlh1 rad18 strain (AID 175); conditions: S. cerevisiae mlh1 rad18 strain growth inhibition, stronger effect = higher value
# Procedure, shortened: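 In this whole-cell yeast screen, a strain with altered DNA damage repair is challenged with compound, and its growth is measured against matched vehicle-treated controls.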
# [14] = NCI Yeast Anticancer Drug Screen. Data for the rad18 strain (AID 177); conditions: S. cerevisiae rad18 mutant growth inhibition, stronger effect = higher value
# Procedure, shortened: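 Screen uses a yeast strain with a defined lesion in DNA damage repair; compound effect is read as loss of growth compared to untreated vehicle cultures.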
# [15] = NCI Yeast Anticancer Drug Screen. Data for the sgs1 mgt1 strain (AID 161);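 note: 0% = growth of cultures given vehicle only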; conditions: S. cerevisiae sgs1 mgt1 strain, stronger effect = higher value
# Procedure, shortened: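 Test agents were incubated with a DNA-repair-mutant yeast strain. Growth was then read and compared against vehicle-treated controls.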
# [16] = NCI Yeast Anticancer Drug Screen. Data for the sgs1 strain (AID 173);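 note: 0% = growth of vehicle-only control cultures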; conditions: S. cerevisiae sgs1 mutant, stronger effect = higher value
# Procedure, shortened: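 Relative growth inhibition, referenced to vehicle, was determined in a yeast strain with a defined alteration affecting DNA damage repair or cell cycle control after compound exposure.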
# [17] = at 5.0 µM (retest, dose inferred, filed as 0.5)
# [18] = at 50.0 µM (retest, dose inferred, filed as 5.0)
structure (smiles),measurement,setting,value
O=C1CSC(/C=C/c2ccccc2)N1c1ccc(-c2ccc(-n3c(-c4ccccc4)nc4ccccc4c3=O)cc2)cc1 (stereo not drawn),growth inhibition,[1]; at 1.2 µM,-2%
same,growth inhibition,[1]; at 3.7 µM,1%
same,growth inhibition,[1]; at 11.0 µM,4%
same,growth inhibition,[1]; at 33.0 µM,15%
same,growth inhibition,[1]; at 100.0 µM,61%
same,growth inhibition,[2]; at 1.2 µM,-2%
same,growth inhibition,[2]; at 3.7 µM,-2%
same,growth inhibition,[2]; at 11.0 µM,-3%
same,growth inhibition,[2]; at 33.0 µM,-6%
same,growth inhibition,[2]; at 100.0 µM,14%
same,growth inhibition,[3]; at 1.2 µM,2%
same,growth inhibition,[3]; at 3.7 µM,10%
same,growth inhibition,[3]; at 11.0 µM,19%
same,growth inhibition,[3]; at 33.0 µM,28%
same,growth inhibition,[3]; at 100.0 µM,29%
same,growth inhibition,[4]; at 1.2 µM,-2%
same,growth inhibition,[4]; at 3.7 µM,-2%
same,growth inhibition,[4]; at 11.0 µM,-4%
same,growth inhibition,[4]; at 33.0 µM,19%
same,growth inhibition,[4]; at 100.0 µM,81% (active)
same,growth inhibition,[5]; at 1.2 µM,-1%
same,growth inhibition,[5]; at 3.7 µM,3%
same,growth inhibition,[5]; [17],-9%
same,growth inhibition,[5]; at 11.0 µM,5%
same,growth inhibition,[5]; at 33.0 µM,22%
same,growth inhibition,[5]; [18],78% (active)
same,growth inhibition,[5]; at 50.0 µM,75.5% (active)
same,growth inhibition,[5]; at 100.0 µM,58%
same,growth inhibition,[6]; at 1.2 µM,-1%
same,growth inhibition,[6]; at 3.7 µM,0%
same,growth inhibition,[6]; [17],0%
same,growth inhibition,[6]; at 11.0 µM,1%
same,growth inhibition,[6]; at 33.0 µM,7%
same,growth inhibition,[6]; [18],45%
same,growth inhibition,[6]; at 50.0 µM,42.5%
same,growth inhibition,[6]; at 100.0 µM,67%
same,growth inhibition,[7]; at 1.2 µM,1%
same,growth inhibition,[7]; at 3.7 µM,2%
same,growth inhibition,[7]; at 11.0 µM,9%
same,growth inhibition,[7]; at 33.0 µM,31%
same,growth inhibition,[7]; at 100.0 µM,79% (active)
same,growth inhibition,[8]; at 1.2 µM,2%
same,growth inhibition,[8]; at 3.7 µM,-1%
same,growth inhibition,[8]; at 11.0 µM,-6%
same,growth inhibition,[8]; at 33.0 µM,-9%
same,growth inhibition,[8]; at 100.0 µM,22%
same,growth inhibition,[9]; [17],9%
same,growth inhibition,[9]; [18],42%
same,growth inhibition,[9]; at 50.0 µM,32.5%
same,growth inhibition,[10]; at 1.2 µM,4%
same,growth inhibition,[10]; at 3.7 µM,12%
same,growth inhibition,[10]; [17],-6%
same,growth inhibition,[10]; at 11.0 µM,22%
same,growth inhibition,[10]; at 33.0 µM,35%
same,growth inhibition,[10]; [18],65%
same,growth inhibition,[10]; at 50.0 µM,75% (active)
same,growth inhibition,[10]; at 100.0 µM,79% (active)
same,growth inhibition,[11]; at 1.2 µM,-3%
same,growth inhibition,[11]; at 3.7 µM,-3%
same,growth inhibition,[11]; at 11.0 µM,-4%
same,growth inhibition,[11]; at 33.0 µM,5%
same,growth inhibition,[11]; at 100.0 µM,62%
same,growth inhibition,[12]; at 1.2 µM,-2%
same,growth inhibition,[12]; at 3.7 µM,-1%
same,growth inhibition,[12]; at 11.0 µM,-2%
same,growth inhibition,[12]; at 33.0 µM,18%
same,growth inhibition,[12]; at 100.0 µM,77% (active)
same,growth inhibition,[13]; [17],-6%
same,growth inhibition,[13]; [18],91% (active)
same,growth inhibition,[13]; at 50.0 µM,84.3% (active)
same,growth inhibition,[14]; at 1.2 µM,-3%
same,growth inhibition,[14]; at 3.7 µM,1%
same,growth inhibition,[14]; at 11.0 µM,5%
same,growth inhibition,[14]; at 33.0 µM,13%
same,growth inhibition,[14]; at 100.0 µM,46%
S=C(N/N=C(/c1ccccc1)c1ccccn1)N1CCCCCC1,growth inhibition,[1]; at 1.2 µM,42%
same,growth inhibition,[1]; at 3.7 µM,52%
same,growth inhibition,[1]; at 11.0 µM,57%
same,growth inhibition,[1]; at 33.0 µM,57%
same,growth inhibition,[1]; at 100.0 µM,41%
same,growth inhibition,[2]; at 1.2 µM,-3%
same,growth inhibition,[2]; at 3.7 µM,3%
same,growth inhibition,[2]; at 11.0 µM,4%
same,growth inhibition,[2]; at 33.0 µM,2%
same,growth inhibition,[2]; at 100.0 µM,-2%
same,growth inhibition,[3]; at 1.2 µM,5%
same,growth inhibition,[3]; at 3.7 µM,7%
same,growth inhibition,[3]; at 11.0 µM,8%
same,growth inhibition,[3]; at 33.0 µM,3%
same,growth inhibition,[3]; at 100.0 µM,6%
same,growth inhibition,[4]; at 1.2 µM,-5%
same,growth inhibition,[4]; at 3.7 µM,-7%
same,growth inhibition,[4]; at 11.0 µM,16%
same,growth inhibition,[4]; at 33.0 µM,-18%
same,growth inhibition,[4]; at 100.0 µM,-6%
same,growth inhibition,[5]; at 1.2 µM,0%
same,growth inhibition,[5]; at 3.7 µM,6%
same,growth inhibition,[5]; [17],5%
same,growth inhibition,[5]; at 11.0 µM,-20%
same,growth inhibition,[5]; at 33.0 µM,4%
same,growth inhibition,[5]; [18],96% (active)
same,growth inhibition,[5]; at 50.0 µM,76.7% (active)
same,growth inhibition,[5]; at 100.0 µM,8%
same,growth inhibition,[6]; at 1.2 µM,1%
same,growth inhibition,[6]; at 3.7 µM,0%
same,growth inhibition,[6]; [17],24%
same,growth inhibition,[6]; at 11.0 µM,4%
same,growth inhibition,[6]; at 33.0 µM,1%
same,growth inhibition,[6]; [18],97% (active)
same,growth inhibition,[6]; at 50.0 µM,80.5% (active)
same,growth inhibition,[6]; at 100.0 µM,4%
same,growth inhibition,[7]; at 1.2 µM,-5%
same,growth inhibition,[7]; at 3.7 µM,-4%
same,growth inhibition,[7]; at 11.0 µM,-4%
same,growth inhibition,[7]; at 33.0 µM,-5%
same,growth inhibition,[7]; at 100.0 µM,-1%
same,growth inhibition,[15]; [17],75% (active)
same,growth inhibition,[15]; [18],96% (active)
same,growth inhibition,[15]; at 50.0 µM,85.4% (active)
same,growth inhibition,[9]; [17],18%
same,growth inhibition,[9]; [18],96% (active)
same,growth inhibition,[9]; at 50.0 µM,82.5% (active)
same,growth inhibition,[10]; at 1.2 µM,4%
same,growth inhibition,[10]; at 3.7 µM,16%
same,growth inhibition,[10]; [17],95% (active)
same,growth inhibition,[10]; at 11.0 µM,22%
same,growth inhibition,[10]; at 33.0 µM,13%
same,growth inhibition,[10]; [18],97% (active)
same,growth inhibition,[10]; at 50.0 µM,87.8% (active)
same,growth inhibition,[10]; at 100.0 µM,2%
same,growth inhibition,[11]; at 1.2 µM,5%
same,growth inhibition,[11]; at 3.7 µM,7%
same,growth inhibition,[11]; at 11.0 µM,12%
same,growth inhibition,[11]; at 33.0 µM,10%
same,growth inhibition,[11]; at 100.0 µM,5%
same,growth inhibition,[12]; at 1.2 µM,-3%
same,growth inhibition,[12]; at 3.7 µM,-2%
same,growth inhibition,[12]; at 11.0 µM,4%
same,growth inhibition,[12]; at 33.0 µM,1%
same,growth inhibition,[12]; at 100.0 µM,-1%
same,growth inhibition,[16]; at 1.2 µM,4%
same,growth inhibition,[16]; at 3.7 µM,10%
same,growth inhibition,[16]; at 11.0 µM,11%
same,growth inhibition,[16]; at 33.0 µM,10%
same,growth inhibition,[16]; at 100.0 µM,7%
same,growth inhibition,[13]; [17],93% (active)
same,growth inhibition,[13]; [18],97% (active)
same,growth inhibition,[13]; at 50.0 µM,86.2% (active)
same,growth inhibition,[14]; at 1.2 µM,8%
same,growth inhibition,[14]; at 3.7 µM,20%
same,growth inhibition,[14]; at 11.0 µM,20%
same,growth inhibition,[14]; at 33.0 µM,6%
same,growth inhibition,[14]; at 100.0 µM,19%
